# Data from PubChem BioAssay AID652097 (National Center for Advancing Translational Sciences (NCATS), 2013).
# Active and inactive are the calls of the source.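 How the source made its calls: active means microscopy shows reduced glucosylceramide buildup in Gaucher patient macrophages after treatment; inactive means no reduction in glucosylceramide buildup seen.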
# Assay: Extended Characterization of Activators of N370S glucocerebrosidase as a Potential Chaperone Treatment of Gaucher Disease: GC accumulation
# Conditions: N370S Gaucher macrophages, immunofluorescence microscopy
# Source text: Glucocerebrosidase (GCase) catalyzes the hydrolysis of beta-glucocerebroside (GC) to glucose and ceramide in lysosomes. Mutations in the glucocerebrosidase gene result in Gaucher disease, an autosomal recessive lysosomal storage disorder. Many of the mutations encountered in patients with Gaucher disease are missense alterations that may cause misfolding, decreased stability and/or mistrafficking of this lysosomal protein. […] These inhibitors include iminosugar analogs and other inhibitors that were discovered as part of previous work. However, the enhancement of enzyme activity by the chaperone action of an enzyme inhibitor must be balanced against the direct inhibition of the enzyme. […] In this extended characterization of our probe, we have further characterized the activity of probes in relevant models of Gaucher disease. This assay attempts to quantitate translocated glucocerebrosidase protein in patient-derived macrophages following extended compound incubation. NIH Chemical Genomics Center [NCGC] NIH Molecular Libraries Probe Production Centers Network [MLPCN] MLPCN Grant: MH086442 Assay Submitter (PI): Ellen Sidransky, NHGRI
# Macrophages derived from N370S/N370S Gaucher patients and a control were seeded in Lab-Tek 4 chamber slides (Fisher Scientific, Pittsburgh, PA). After compound treatment, cells were fixed in 3% paraformaldehyde. […]
row,Structure (SMILES),outcome
1,C#Cc1ccc(NC(=O)c2cnn3c(C)cc(C)nc23)cc1,active; decreased
